Screen size: about 13,000 compounds; about 3,200 (25%) showed an effect of 50% or more. The list shows a part of the results.
What follows are compounds tested on P. falciparum stage V gametocytes. Conditions: 48 h, 5 µM; inhibitor.
Parameters: BacTiter-Glo ATP luminescence viability of purified stage V gametocytes in 384-well plates, per cent inhibition versus DMSO
In the case of COc1cccc(-c2cc3nc4c(c(NCCCn5ccnc5)n3n2)CCCC4)c1 [TCMDC-124388], the “% Inhibition” value is reported as -20.83%.
CCN(CCCNc1nc(=S)[nH]c2cc(OC)c(OC)cc12)c1ccccc1 [TCMDC-124446] was tested, and the “% Inhibition” value was 83.33%.
For COc1ccc2nccc([C@@H](O)CN3CCC(NC(=O)/C=C/c4c[nH]c5c(C)cccc45)CC3)c2c1 [TCMDC-141000], the “% Inhibition” value was -6.826%.
Cc1cccc(C)c1N1CCN(C2CCC(NC(=O)/C=C/c3ccccc3)CC2)CC1 (stereo not drawn) [TCMDC-132881] was tested, and the “% Inhibition” value was -29.57%.
O=C(Nc1cccc(OC2CCN(Cc3ccccc3)CC2)c1)c1ccc([N+](=O)[O-])cc1 [TCMDC-139543] was tested, and the “% Inhibition” value was 0.689%.
With O=C(NC1CCN(c2ncc(C(F)(F)F)cc2Cl)CC1)c1cccs1 [TCMDC-133802] the “% Inhibition” value was 15.64%.
COc1ccc2nccc([C@@H](O)CN3CCC(NCc4cc5cccc(O)c5c(=O)[nH]4)CC3)c2c1 [TCMDC-141223] was tested, and the “% Inhibition” value was 13.37%.
In the case of CN1CCCC1CCNc1ncc2c(-c3ccc(NC(=O)Nc4cc(C(F)(F)F)ccc4F)c(F)c3)nn(C)c2n1 (stereo not drawn) [TCMDC-141610], the “% Inhibition” value is reported as 99.17%.
With Cc1nn(-c2ccccc2)c2c1C(c1ccc(C(C)C)cc1)N1C(=N2)N(Cc2ccccc2)c2ccccc21 (stereo not drawn) [TCMDC-123903] the “% Inhibition” value was -90.94%.
For CCn1ncc2c(N3CCCC3=O)cc(C(=O)N[C@@H](Cc3ccccc3)[C@H](O)CNC(C)(C)c3cccc(C(F)(F)F)c3)cc21 [TCMDC-135064], the “% Inhibition” value was 21.85%.
For Cc1[nH]c(C)c(-c2ccc(Oc3ccc(Cl)cc3)c(Cl)c2)c(=O)c1Br [TCMDC-137409], the “% Inhibition” value was 21.95%.
N#Cc1ccc2c(c1)CCN(CCC1CCC(NC(=O)c3ccc(-c4ccccn4)s3)CC1)CC2 (stereo not drawn) [TCMDC-139840] was tested, and the “% Inhibition” value was -69.85%.
For CC(C)C[C@H](NC(=O)c1ccc(OCCN2CCOCC2)cc1)C(=O)N[C@H](/C=N/N(C)C(=O)c1ccccc1)CCc1ccccc1 [TCMDC-135854], the “% Inhibition” value was 17.32%.
In the case of N#Cc1ccc(NC(=NC2Cc3ccccc3C2)Nc2cccc(Cl)c2Cl)c(O)c1 [TCMDC-140223], the “% Inhibition” value is reported as -11.72%.
With Cc1cc(N[C@@H](Cc2ccccc2)C(=O)NCCOc2ccccc2)nc(NCCc2ccccc2)n1 [TCMDC-134869] the “% Inhibition” value was 38.23%.
CN(C)CCOc1ccc2c(c1)OC(C)(C)C=C2c1cccc2ccccc12 [TCMDC-131402] was tested, and the “% Inhibition” value was -10.44%.
For O=c1cc(NCCCNCc2sc(Br)nc2Br)[nH]c2ccccc12 [TCMDC-140422], the “% Inhibition” value was -16.17%.
In the case of CN1CCN(Cc2ccc(-c3ccc4c(Nc5cc(O)c(F)cc5Cl)ccnc4c3)o2)CC1 [TCMDC-138486], the “% Inhibition” value is reported as 4.683%.
With O=C(Nc1ccc(Cl)cc1)Nc1cccc(-c2cccc(-c3nc4ccc(C(F)(F)F)cc4[nH]3)c2)c1 [TCMDC-133180] the “% Inhibition” value was -47.4%.
For C#CCOc1ccc2ccccc2c1CNCCCCCCNCc1c(OCC#C)ccc2ccccc12 [TCMDC-137838], the “% Inhibition” value was 115.4%.
In the case of CCN(CC)CCN(Cc1ccc(-c2ccc(C(F)(F)F)cc2)cc1)C(=O)Cn1cc(Cc2cnn(C)c2)c(=O)n2nc(-c3ccccc3)cc12 [TCMDC-140690], the “% Inhibition” value is reported as 119.2%.
With CC(C)(NCc1ncc[nH]1)c1nc(-c2ccc(Cl)c(O)c2)c(-c2ccncc2)[nH]1 [TCMDC-140686] the “% Inhibition” value was -7.541%.
For Cc1cc(N(C)C2CCN(C)CC2)nc(Nc2ccc(Br)cc2)n1 [TCMDC-137015], the “% Inhibition” value was 43.74%.
With Cc1cccc2nc(-c3ccc(-c4ccc(NC(=O)C(C)CN5CCN(C)CC5)cc4)s3)[nH]c12 (stereo not drawn) [TCMDC-137154] the “% Inhibition” value was -22.77%.
With COc1cccc(C(=O)Nc2ccc(Nc3nc(C)cc(N4CCCCC4)n3)cc2)c1OC [TCMDC-124963] the “% Inhibition” value was -19.94%.
With CC(C)CCCC(C)NC[C@@H](O)[C@H](Cc1ccccc1)NC(=O)c1cc(N2CCCC2=O)cc(N(c2ccccc2)S(C)(=O)=O)c1 (stereo partly drawn) [TCMDC-138851] the “% Inhibition” value was 82.88%.
In the case of Cc1cc(C(F)(F)F)nn1-c1ccc(NC(=O)c2ccco2)cc1 [TCMDC-124896], the “% Inhibition” value is reported as 9.865%.
In the case of COc1cc(Cc2cnc(N)nc2N)cc(OCCCCCC(N)=O)c1OC [TCMDC-137361], the “% Inhibition” value is reported as 38.24%.
With CN1CCCc2ccc(NC(=O)c3cnc(-c4ccccc4)cn3)cc21 [TCMDC-141218] the “% Inhibition” value was -34.46%.
In the case of CNCCNCc1cccc(-c2cccc(-c3nc4ccc(F)cc4[nH]3)c2)c1 [TCMDC-132840], the “% Inhibition” value is reported as 70.05%.
For COc1ccccc1CNC(=O)c1cc(OC)c(OC)cc1NC(=O)c1cccs1 [TCMDC-125022], the “% Inhibition” value was 22.04%.
In the case of COc1ccc2nc(N=C3NC4(c5ccccc5)NC(=Nc5nc6ccc(OC)cc6[nH]5)NC4(c4ccccc4)N3)[nH]c2c1 (stereo not drawn) [TCMDC-139632], the “% Inhibition” value is reported as -5.623%.
CCCCC1=CC2C(=O)C(C(=O)OC)=CN=C2C=C1OCc1ccccc1 (stereo not drawn) [TCMDC-137492] was tested, and the “% Inhibition” value was 62.56%.
With Cc1cc2c(cc1Cl)N(C(=O)Nc1cc(F)cc(-c3cncnc3)c1)CC2 [TCMDC-139052] the “% Inhibition” value was -4.717%.
In the case of CCOCCCn1c(=N)c(C(=O)NCc2ccc(F)cc2)cc2c(=O)n3cccc(C)c3nc21 [TCMDC-125407], the “% Inhibition” value is reported as 36.21%.
COc1ccc(CNC2Cc3ccccc3C2)cc1-c1ccc(S(=O)(=O)NCc2cccnc2)s1 [TCMDC-132260] was tested, and the “% Inhibition” value was 33.12%.
Nc1nc(N)c2c(ccc3nn(S(=O)(=O)N4CCCC4)cc32)n1 [TCMDC-137854] was tested, and the “% Inhibition” value was 1.328%.
Cc1cc(-c2ccc3c(c2)CCN(CCC2CCC(NC(=O)/C=C/c4ccccc4F)CC2)CC3)on1 (stereo not drawn) [TCMDC-139974] was tested, and the “% Inhibition” value was -78.86%.
In the case of O=[N+]([O-])c1cccc(-c2nc(-c3ccc(Br)cc3)[nH]c2-c2ccc(Br)cc2)c1 [TCMDC-124605], the “% Inhibition” value is reported as -41.82%.
In the case of CC[C@H]1CN2CC[C@@H]1C[C@H]2[C@H](O)c1ccnc2ccc(OC)cc12 [TCMDC-142003], the “% Inhibition” value is reported as 82.89%.
With Cc1cc(CN2CC[C@H](NC(=O)c3ccc(Cl)c(Cl)c3)C2)ccc1OCCCN(C)C [TCMDC-140278] the “% Inhibition” value was 26.92%.
With Cc1ccc(CN2CCN(CC(O)COc3ccc4c(c3)CCC4)CC2)cc1 (stereo not drawn) [TCMDC-141429] the “% Inhibition” value was -18.62%.
With CCc1sc(CN(CCCNc2cc(=O)c3ccccc3[nH]2)Cc2sc(CC)c(Br)c2-c2ccsc2)c(-c2ccsc2)c1Br [TCMDC-140753] the “% Inhibition” value was 49.24%.
For O=S(=O)(c1ccccc1)C1CC1 [TCMDC-132010], the “% Inhibition” value was 2.082%.
With CN1CC=C(c2c[nH]c3ccc(OCc4ccccc4)cc23)CC1 [TCMDC-132113] the “% Inhibition” value was -6.135%.
For CC(Cc1ccc(C(=O)OCCOC(=O)c2ccc(CC(C)NCC(O)c3cccc(C(F)(F)F)c3)cc2)cc1)NCC(O)c1cccc(C(F)(F)F)c1 (stereo not drawn) [TCMDC-131544], the “% Inhibition” value was 75.47%.
For CCc1c(CCNCCCCCNCCc2ccc(OC)c(OC)c2CC)ccc(OC)c1OC [TCMDC-132064], the “% Inhibition” value was 110.1%.
For CCCN(C(=O)c1ccccc1C)c1nnc(-c2ccccc2C)s1 [TCMDC-124386], the “% Inhibition” value was 7.474%.
For O=C(Nc1ccc(C(=O)OCC2CCCN3CCCCC23)cc1)c1ccc([N+](=O)[O-])cc1 (stereo not drawn) [TCMDC-124028], the “% Inhibition” value was -7.885%.
For CC(=O)Nc1ccc(S(=O)(=O)N2CCN(c3nc(NC4CCCC4)c4ccccc4n3)CC2)cc1 [TCMDC-123869], the “% Inhibition” value was 2.309%.
O=C(Nc1cccc(-c2ccc(-c3nc4ccc(C(F)(F)F)cc4[nH]3)cc2)c1)Nc1ccc(Cl)c(Cl)c1 [TCMDC-133274] was tested, and the “% Inhibition” value was -18.31%.
With Cc1cc(CNC(=O)[C@H](CC2CCCCC2)Nc2ccc(C#N)c3ccccc23)c(C(F)(F)F)o1 [TCMDC-136628] the “% Inhibition” value was -91.12%.
For CC(C)c1ccc(S(=O)(=O)Nc2cccc(CCN3CCC(N4CCCCC4)CC3)c2)cc1 [TCMDC-134075], the “% Inhibition” value was 76.83%.
With Cc1nc2ccc(NC(=O)c3cc(S(=O)(=O)N(C)C)ccc3Cl)cc2s1 [TCMDC-124375] the “% Inhibition” value was 38.91%.
With CC(=O)COc1c(C2CCN(CCCCNC(=O)c3ccc(-c4ccc(C(F)(F)F)cc4)cc3)CC2)ccc2c1CCCC2 [TCMDC-138738] the “% Inhibition” value was 105.6%.
CC(Oc1ccc(Cl)cc1)C(=O)Nc1cc(C(F)(F)F)ccc1-n1cncn1 (stereo not drawn) [TCMDC-125023] was tested, and the “% Inhibition” value was 17.82%.
With CCc1[nH]nc(C(=O)NC2CCN(CC3(c4ccc(OC)cc4)CCCCC3)CC2)c1C [TCMDC-124840] the “% Inhibition” value was 100.4%.
With COc1ccc2c(NN=Cc3ccncc3)cc(C)nc2c1 [TCMDC-142038] the “% Inhibition” value was 85.05%.
With CC(C)CCN(Cc1cncn1Cc1ccccc1F)C(=O)c1cncc(-c2ccccc2)c1 [TCMDC-132470] the “% Inhibition” value was 20.84%.
COc1ccc(CNC2CCN(C)CC2)cc1-c1ccc(S(=O)(=O)NCCc2ccccn2)c(C)c1 [TCMDC-132271] was tested, and the “% Inhibition” value was 72.47%.
In the case of c1ccc(C(OCCC2CCN(Cc3cccc4cccnc34)CC2)c2ccccc2)cc1 [TCMDC-136047], the “% Inhibition” value is reported as -51.83%.
For Cc1cc(CNCC(CCNc2cc(=O)c3ccccc3[nH]2)NCc2cc(Br)cc(Br)c2)oc1C (stereo not drawn) [TCMDC-140347], the “% Inhibition” value was 61.99%.
Cc1noc(C)c1-c1cccc(CNCc2cccc(-c3cccc(-c4nc5cc(F)ccc5[nH]4)c3)c2)c1.O=C(O)C(F)(F)F [TCMDC-133064] was tested, and the “% Inhibition” value was -20.89%.
COc1cc(CN2CCC(NC(=O)[C@H](Cc3ccccc3)NC(=O)Nc3ccc(Oc4ccccc4)cc3)C2)ccc1O (stereo partly drawn) [TCMDC-140500] was tested, and the “% Inhibition” value was -15.62%.
With O=C(N[C@@H](Cc1ccccc1)C(=O)NCCN1CCCCC1)c1ccc(O)c(-c2cccc(C(F)(F)F)c2)c1 [TCMDC-140816] the “% Inhibition” value was 36.65%.
For CC(=O)Oc1c(Br)c(C)nc(C)c1-c1ccc(Oc2ccc(OC(F)(F)F)cc2)cc1 [TCMDC-137383], the “% Inhibition” value was 72.41%.
With O=C(Cc1c[nH]cn1)Nc1ccc(-c2ccc(-c3nc4cc(C(F)(F)F)ccc4[nH]3)s2)cc1 [TCMDC-136944] the “% Inhibition” value was -5.397%.
NC(N)=NN=Cc1c2ccccc2c(Cl)c2cc(Cl)ccc12 [TCMDC-137903] was tested, and the “% Inhibition” value was 96.19%.
For COc1ccccc1Cc1c(C)nc2nc(N)nc(N)c2c1C [TCMDC-137247], the “% Inhibition” value was 65.53%.

Reference: article PMC4552634, “A New Set of Chemical Starting Points with Plasmodium falciparum Transmission-Blocking Potential for Antimalarial Drug Discovery” (PLoS ONE, 2015)
